Values without a mark were called inactive.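 How the source made its calls: active means RAM network inhibition above 8.4% in each of two replicates, 3 SD over the compound average; inconclusive means above 8.4% inhibition in only one replicate; inactive means 8.4% inhibition or less in each replicate.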
Assay: RAM signaling pathway blockade in yeast – S. cerevisiae, Pdr1DBD-CYC8 efflux-inhibited sensitized strain, primary screen (AID 1298);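 further: 0% = DMSO untreated cells without growth and 100% = 10 µM 1-NA-PP1 full growth; higher means more yeast growth rescued from 5-FOA killing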
Settings: S. cerevisiae cbk1-as DSE1-URA3 strain, 5-FOA growth OD615, 2 d; at 50 µM; hits give high values

Compared with `COc1ccc(OC)c(NC(=O)NC2(C(F)(F)F)Oc3ccccc3O2)c1`, `COc1ccc(OC)c(NC(=O)c2cnc3n(c2=O)CCS3)c1` is higher in RAM network inhibition: 4.64% for the first, 7.21% for the second.

First: COc1ccc(S(=O)(=O)NCc2ccc3c(c2)cc(C)n3C)cc1
Second: CCN(CCCNS(=O)(=O)c1ccc2c(c1)CCN2C(C)=O)c1cccc(C)c1
The RAM network inhibition of the first is higher: 7.17% for the first, 4.1% for the second.

Going from `COc1ccc(C(c2sc3nc(C)nn3c2O)N2CCC(C(N)=O)CC2)cc1OC` (stereo not given) to `COc1ccccc1-c1c(C#N)c(SCC(=O)N2CCCC2)nc(C)c1C(N)=O`, the RAM network inhibition falls from 3.49% to 1.04%.

Compared with `CCN(CC)CCNC(=O)Cn1cnc2sc(C)c(S(=O)(=O)N3CCOCC3)c2c1=O`, `O=C(Cn1c(=O)oc2cc(S(=O)(=O)N3CCOCC3)ccc21)N1CCc2ccccc2C1` is lower in RAM network inhibition: 6.22% for the first, 4.35% for the second.

Compared with `C=C(C)Cn1c(CNC(C)=O)nc2ccccc21`, `CC(=O)N1CCc2c(sc(NC(=O)C3CC3)c2-c2nc3ccccc3s2)C1` is higher in RAM network inhibition: 3.9% for the first, 4.93% for the second.

Going from `CCOc1ccc(Cn2nnc(C(=O)NCCc3ccccc3)c2N)cc1` to `CC(CCc1ccco1)NC(=O)Cn1nc(Cc2ccncc2)c2ccccc2c1=O` (stereo not given), the RAM network inhibition falls from 4.53% to 1.95%.

Going from `CC(C)c1nc(SCC(=O)Nc2ccc3c(c2)OCCO3)c2c(=O)n(C)c(=O)n(C)c2n1` to `CC(C)Sc1nc(-c2cccs2)nc2c1c(=O)n(C)c(=O)n2C`, the RAM network inhibition rises from 5.72% to 7.05%.

First: Cc1[nH]c2ccc(-c3n[nH]c(=S)n3C)cc2c1C
Second: CSc1nc2c(c(=O)n1-c1ccc(F)cc1)SCC2
The RAM network inhibition of the first is lower: 0.57% for the first, 4.08% for the second.

Going from `COc1ccc(C2N3CC4(C)CN2CC(C)(C3)C4)cc1OC` (stereo not given) to `COc1ccc(C2C(C(=O)NCCN3CCOCC3)c3ccccc3C(=O)N2C)cc1OC` (stereo not given), the RAM network inhibition rises from 0.83% to 3.26%.

Compared with `O=S(=O)(NCCOCCNS(=O)(=O)c1ccccc1)c1ccccc1`, `Nc1c(S(=O)(=O)c2ccccc2)c2nc3ccccc3nc2n1Cc1ccco1` is higher in RAM network inhibition: 1.94% for the first, 7.51% for the second.

First: CC(C)(C)NC(=O)c1ccc(NC(=O)C2COc3ccccc3O2)cc1 (stereo not given)
Second: Cc1ccc(C(=O)CC(C(=O)O)c2cn(CCC#N)c3ccccc23)cc1 (stereo not given)
The RAM network inhibition of the first is lower: -0.88% for the first, 3.81% for the second.

First: COC(=O)c1ccc(N2C(=O)CC(Sc3n[nH]c(C)n3)C2=O)cc1 (stereo not given)
Second: Nn1c(SCC(=O)Nc2ccc(F)cc2)nnc1-c1ccccn1
The RAM network inhibition of the first is higher: 2.32% for the first, 0.9% for the second.

Compared with `COc1cc(C(=O)Nc2cccc(-c3nc4ccccc4o3)c2C)cc(OC)c1OC`, `CC1=CC(C)(C)N(C(=O)CSc2nnc(-c3ccccc3)o2)c2ccc(C)cc21` is higher in RAM network inhibition: 1.35% for the first, 6.03% for the second.

Going from `CC1=C(C(=O)OC2CCCCCCC2)C(c2ccc(O)cc2)NC(=O)N1` (stereo not given) to `O=C(NCCC1=CCCCC1)NC1CCCCC1`, the RAM network inhibition rises from 3.65% to 5.84%.

First: COc1nc(NC(C)(C)C)nc(Oc2ccc(=O)n(C)n2)n1
Second: Cc1cc(C)c(NC(=O)C(C)(C)C)c(Cl)c1
The RAM network inhibition of the first is higher: 5.11% for the first, 1.23% for the second.

First: COc1ccc(NC(=O)C2CCN(S(=O)(=O)c3cccnc3)CC2)cc1Cl
Second: CC(=O)N1CCC(Nc2ccc(C)cc2)CC1
The RAM network inhibition of the first is higher: 2.55% for the first, 1.48% for the second.

Going from `COc1ccccc1C1C=C(c2ccccc2)Nc2nnnn21` (stereo not given) to `Clc1ccccc1C1CC(c2ccccc2)Nc2ncnn21` (stereo not given), the RAM network inhibition falls from 5.5% to -0.69%.

Going from `CC1CCN(CC(O)COc2cccc(F)c2)CC1` (stereo not given) to `Cn1c(C(=O)N2CCCC2)cc2c(=O)n(C)c3ccccc3c21`, the RAM network inhibition falls from 0.62% to -0.2%.

Compared with `COc1ccc(Cl)cc1Nc1nc(N2CCCC2)nc(N2CCCC2)n1`, `O=C(c1cc(F)c(F)cc1Cl)N1CCCCC1` is lower in RAM network inhibition: 6.43% for the first, 2.31% for the second.

Compared with `CCOc1ccc2nc(NC(=O)Nc3cccs3)sc2c1`, `CC(=O)Nc1cc(NC(C)=O)c(CC(C)C)s1` is higher in RAM network inhibition: 0.79% for the first, 2.34% for the second.

Source: PubChem BioAssay
